Assay outcomes from PubChem.
LGR2 inh: inhibitors of bursicon-induced Drosophila LGR2 receptor cAMP signaling; AID 720647; inhibition, % at 9.99 µM; hit rate 0.35% among 380,000; HEK293 LGR2, CRE-luciferase, bursicon-stimulated, 4 h;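 active means drop in luminescence signal, shown as inhibition above about 50% in the replicate tests, limit read from the data, passing the limit was not always enough; inconclusive means probably only some replicates passing the limit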;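 further: agonist challenge used bursicon conditioned medium at about half maximal strength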
PGC1a acetyl inh: lowers PGC1a acetylation signal in U2OS cells. AlphaScreen anti-acetyl-lysine; with virally co-expressed GCN5 acetyltransferase. AID 651687. hit rate 0.17% among 350,000. inhibition, % at 15.6 µM;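 active means every replicate shows inhibition of at least 40%; inconclusive means mean inhibition at least 40% but some replicate below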
PAX8 inh HTS: inhibitors of PAX8 transcriptional activity in RMG-I cells; inhibition, % at 12.6 µM; AID 652154; hit rate 1.2% among 360,000; RMG-I TPO-luciferase reporter, SteadyGlo, 24 h;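 active means mean replicate inhibition at least 60% with every replicate also reaching 60%; inconclusive means only one of the two criteria is met; inactive means mean below 60% and not all replicates reaching 60%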;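 further: luciferase light reporting Pax8 driven TPO promoter activity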
LMP1 NFkB inh: Epstein-Barr LMP1 NF-kappaB reporter inhibition. inhibition, % at 12.5 µM. LMP1-induced NF-kappaB luciferase reporter cells, luminescence. hit rate 0.69% among 350,000; in the data active means inhibition above about 41%; inconclusive means no clear call, values can overlap the other calls
TRPM1 prom inh: reduces MITF-dependent TRPM1 promoter luciferase signal; hit rate 0.83% among 330,000; inhibition, % at 12.5 µM; SK-MEL-5 TRPM1 promoter luciferase, 24 h; AID 488899;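 active means mean inhibition across replicates of 60% or more, whatever share of single replicates reaches that level; inconclusive means some that reach 60%, reason not given; inactive means mean inhibition across replicates below 60%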
EWS-Fli inh: blocks EWS/Fli oncoprotein-driven transcription. A673 NR0B1-luciferase reporter, viability-normalised. hit rate 0.67% among 350,000. inhibition, % at 12.6 µM;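 active means mean inhibition of at least 50% after viability correction, with every replicate also passing that limit; inconclusive means mean reaches 50% but only one of two replicates passes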;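 further: firefly luciferase signal divided by Alamar Blue viability fluorescence both relative to DMSO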
A number is an active result; - = inactive; ? = inconclusive; . = no result given. Compounds with a hit are over-represented: about 2.2% of the library has one in this group of screens.

SMILES | LGR2 inh | PGC1a acetyl inh | PAX8 inh HTS | LMP1 NFkB inh | TRPM1 prom inh | EWS-Fli inh
CNC(=O)c1ccsc1NC(=O)c1ccc2c(c1)CCCC2 | - | - | - | - | - | -
O=S1(=O)c2ccc(Br)cc2N2CCC[C@@H]2CN1Cc1ccccc1 | - | . | - | - | - | 51.8
C=C1C(=O)OC2CC1C(O)CC(C)=CCCC(C)=CC(O)CC2C (configuration not stated) | . | - | 101 | - | 95 | -
CN(C)C(=O)c1ccc(NC(=O)c2cc(-c3ccco3)nc3ccccc23)cc1 | - | - | - | - | - | -
COc1c(C=O)c2c(c(OC)c1OC)-c1ccc(OC)c(=O)cc1C(NC(C)=O)CC2 (configuration not stated) | - | . | 87 | - | - | -
O=[N+]([O-])c1ccc(O)c(/C=N/Nc2ncnc3c2cnn3-c2ccccc2)c1 | - | . | - | 47 | - | -
C[C@H](CO)N1C[C@H](C)[C@H](CN(C)C(=O)Nc2ccc3c(c2)OCO3)Oc2ccc(NC(=O)c3ccncc3)cc2CC1=O | - | - | . | . | . | -
O=C(O)COc1ccc(-c2nccc(-c3ccccn3)n2)cc1 | - | - | - | - | - | 53.2
CCNC(=S)NNC(=O)c1cc(-c2ccc(OCC)cc2)nc2ccccc12 | 89 | - | . | 57 | - | 71
O=C1NC(c2cccc(OCc3ccccc3)c2)Nc2ccccc21 (configuration not stated) | - | - | - | 61 | - | -
C[C@H]1CN([C@@H](C)CO)C(=O)c2cccc(NS(=O)(=O)c3cn(C)cn3)c2O[C@@H]1CN(C)C | - | - | - | . | . | -
CCNC(=O)C1CCCN(C(=O)c2ccc(F)c(Cl)c2)CC1 (configuration not stated) | - | . | 76.3 | . | . | -
COc1ccc(OC(=O)N2C/C(=C/c3ccccc3)C(=O)/C(=C\c3ccccc3)C2)cc1 | ? | . | - | - | 86 | -
O=C1/C(=C/c2ccc(N3CCOCC3)o2)SC(=Nc2ccccc2)N1CCc1c[nH]c2ccccc12 | . | 61.7 | . | - | - | .
O=C(c1cccc(F)c1)N1CC(=O)N2[C@H](C1)[C@H](c1ccc(/C=C/c3ccccc3)cc1)[C@@H]2CO | - | - | 63 | . | . | -
COc1ccc(-c2c[n+](CC(=O)c3cccs3)c3n2CCC3)cc1 | - | - | - | - | - | -
CC(=O)N1N=C(c2cccc(NS(=O)(=O)c3ccc(C)cc3)c2)CC1c1ccco1 (configuration not stated) | - | - | - | - | - | .
COc1ccc(C(=O)N=c2nc3ccccn3s2)cc1 | . | - | - | 64.2 | - | .
Cc1ccc(OCC(=O)c2cc(C)n(Cc3cccs3)c2C)c([N+](=O)[O-])n1 | - | - | - | - | - | 53.3
C[C@H]1CN([C@@H](C)CO)C(=O)Cc2cc(NC(=O)Cc3ccccc3)ccc2O[C@H]1CN(C)C(=O)Nc1ccc(F)cc1 | - | - | - | . | . | -
CSCC[C@H](NC(=O)c1cccs1)c1nnc2ccccn12 | - | - | - | - | - | .
CN(c1ccccc1)S(=O)(=O)c1cccc(NC(=O)c2cc(=O)c3ccccc3o2)c1 | 67.5 | - | - | - | - | -
O=C(C[C@@H]1CC[C@@H]2[C@H](COC[C@@H](O)CN2C(=O)c2ccccc2)O1)NCCCN1CCOCC1 | - | - | - | . | . | -
CC(C)NS(=O)(=O)c1ccc(CCC(=O)Nc2ccc3c(c2)OCCO3)cc1 | . | . | - | - | - | -
COc1cc(C(=O)O/N=C(\N)c2ccccn2)cc(OC)c1OC | - | - | - | - | - | -
SMILES | LGR2 inh | PGC1a acetyl inh | PAX8 inh HTS | LMP1 NFkB inh | TRPM1 prom inh | EWS-Fli inh
CC(=O)c1ccc(N=Nc2c(C)[nH][nH]c2=O)cc1 | . | - | - | - | - | -
COc1ccc(C(C)=O)cc1CSc1nc2ccccc2c(=O)n1-c1ccccc1 | - | - | - | - | - | .
O=C(C[C@@H]1C[C@H]2c3cc(NC(=O)Nc4ccc(C(F)(F)F)cc4)ccc3O[C@H]2[C@@H](CO)O1)NC1CCCCC1 | - | - | - | . | . | -
Oc1ccc(CN2CCc3ccccc3C2)c2cccnc12 | . | . | . | 82 | 71 | .
Cc1cc2c(=Cc3ccc(N(C)C)cc3)c3ccccc3n2[n+]1C | - | . | . | - | 100.5 | -
C[C@@H]1CN([C@@H](C)CO)C(=O)c2cc(C3=CCCC3)cnc2O[C@@H]1CN(C)C(=O)CN1CCOCC1 | - | - | - | . | . | -
C[C@@H]1CN([C@@H](C)CO)C(=O)c2cc(NS(=O)(=O)c3ccccc3)ccc2O[C@H]1CN(C)C(=O)NC1CCCCC1 | - | - | - | . | . | -
O=C(NCc1ccccc1F)[C@H]1N[C@H]2c3ccc(-c4ccccc4F)c(=O)n3C[C@H]2[C@@H]1CO | - | - | - | . | . | -
